PubChem BioAssay
Activity calls are given as the source filed them. Unless noted, the rule behind the calls is not given here.

Tests used:
[1] = system: XIP peptide (Xip251-270) binding; assay: XIP fragment 251-270 binding compounds – biochemical, small-molecule microarray, fluorescence 635/667 nm, 0.1 µg/mL protein, primary screen (AID 1182); conditions: fluorescent protein binding, 635 nm, higher = more signal, called active from +8 up or from −8 down
XIP peptide (Xip251-270) = assay: compounds binding XIP fragment 251-270 – biochemical, small-molecule microarray, fluorescence 635/667 nm, 0.5 µg/mL protein, primary screen (AID 1183); conditions: fluorescence 635 nm, higher = more signal
[2] = blood-stage malaria parasite viability loss – strain 3D7, DAPI fluorescence, 100 nL, primary screen (AID 1184);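 note: parasites grown inside human red blood cells in medium with human serum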; conditions: P. falciparum 3D7 growth, 3 d, higher = more signal
[3] = biological target: Homeobox protein Hox-A13 (Mus musculus) (UniProt Q62424); assay: disruptors of Hoxa13 oligonucleotide interaction – biochemical, fluorescence polarization, labeled oligonucleotide, primary screen (AID 1185); conditions: Hoxa13:DNA binding, 15 min, higher = more signal, called active from +8 up or from −8 down
Homeobox protein Hox-A13 (Mus musculus), sequence (Q62424 whole entry, looked up): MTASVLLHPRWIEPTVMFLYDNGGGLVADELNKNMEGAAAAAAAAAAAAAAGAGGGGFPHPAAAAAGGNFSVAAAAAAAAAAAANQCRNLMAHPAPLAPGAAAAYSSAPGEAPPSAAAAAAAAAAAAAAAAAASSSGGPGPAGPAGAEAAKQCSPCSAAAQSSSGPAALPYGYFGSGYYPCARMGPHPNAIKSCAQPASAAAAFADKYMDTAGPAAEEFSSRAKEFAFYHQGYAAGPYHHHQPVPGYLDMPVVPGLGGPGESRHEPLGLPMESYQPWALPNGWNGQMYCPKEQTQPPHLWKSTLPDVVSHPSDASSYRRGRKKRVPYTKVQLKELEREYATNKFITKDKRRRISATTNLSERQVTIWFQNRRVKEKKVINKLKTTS

[4] = blockers of DNA damage checkpoint Chk1 activation – imaging, HeLa, hydroxyurea, phospho-Chk1 antibody, percent positive cells, primary screen (AID 1186); conditions: hydroxyurea-induced phospho-Chk1 immunofluorescence imaging, higher = more signal
[5] = blockers of DNA damage checkpoint Chk1 activation – imaging, HeLa, hydroxyurea, phospho-Chk1 nuclear intensity, primary screen (AID 1187); conditions: hydroxyurea-induced phospho-Chk1 immunofluorescence imaging, higher = more signal

| Structure (SMILES) | composite z-score [1] | composite z-score (XIP peptide (Xip251-270)) | z-score [2] | z-score [3] | z-score [4] | z-score [5] |
| --- | --- | --- | --- | --- | --- | --- |
| [N-]=[N+]=NCc1ccccc1[C@H]1OC(c2ccc(OCCCO)cc2)=N[C@@]1(Cc1ccccc1N=[N+]=[N-])C(N)=O | -0.19 (inactive) | 0.599 | -0.885 | -6.25 (inactive) | 0.052 (inactive) | 0.516 (inactive) |
| CCCCN1CC=CC23O[C@@H]4C=CCCOC(=O)C4[C@H]2C(=O)N(CCO)[C@@H]3C1=O (some centres undefined) | 0.61 (inactive) | 0.485 | 0.211 | -4.53 (inactive) | -0.307 (inactive) | -0.815 (inactive) |
| COc1ccc([Si](C)(C)[C@@H]2[C@@H](CC(=O)N(CCO)Cc3ccccc3)O[C@]3(C(=O)N(Cc4cccc(I)c4)c4ccccc43)[C@H]2C)cc1 | 0.479 (inactive) | 0.252 | -2.86 | -1.79 (inactive) | 0.55 (inactive) | 0.828 (inactive) |
| Cc1ccc(S[C@]2(C(=O)NC3CC3)CC(=O)N(C3Cc4ccccc4C3)[C@@H]2c2ccc(CO)cc2I)cc1 | 0.406 (inactive) | 0.559 | -0.396 | -2.46 (inactive) | 0.586 (inactive) | 0.97 (inactive) |
| CS(=O)(=O)CCOC(=O)C1=CC(CCCO)=CC(C2CC2)N(Cc2sc3ccccc3c2Cl)C=C1C(=O)OCCS(C)(=O)=O (centres undefined) | 1.05 (inactive) | 0.257 | -3.02 | -4.7 (inactive) | -0.207 (inactive) | -0.0474 (inactive) |
| C=CC[C@H](O)c1ccc(O)c(F)c1 | -0.51 (inactive) | 0.0085 | -0.418 | -1.51 (inactive) | -0.316 (inactive) | -0.264 (inactive) |
| COc1ccc(NN2C(C(O)c3ccc(F)cc3)C=CC3C(=O)N(C4CCCCC4)C(=O)C32)cc1 (centres undefined) | 0.331 (inactive) | 0.878 | -0.517 | -4.3 (inactive) | 0.472 (inactive) | 0.0539 (inactive) |
| CC(C)(C)OC(=O)N1[C@@H](C=C(Br)Br)COC1(C)C | 5.39 (inactive) | -0.0146 | 0.438 | -0.337 (inactive) | -0.35 (inactive) | -0.129 (inactive) |
| C=CCC(OC(C)=O)[C@@H]1[C@@H](N(Cc2ccc(-c3ccccc3)cc2)C(=O)Cc2ccc(OC)cc2)c2cc(OCCCO)ccc2N1C(=O)c1ccc2ccccc2c1 (some centres undefined) | -0.965 (inactive) | -0.0698 | -2.9 | -1.72 (inactive) | 0.443 (inactive) | 0.209 (inactive) |
| COCCOC(=O)N1C(=O)[C@@]2(c3cc(C#CCNC(N)=O)ccc31)[C@H](C(=O)N1CCN(c3ncccn3)CC1)[C@H]1C(=O)O[C@H](c3ccccc3)[C@H](c3ccccc3)N1[C@@H]2c1ccc(O)cc1 | -0.417 (inactive) | 0.288 | 0.614 | -0.508 (inactive) | -0.171 (inactive) | -0.206 (inactive) |
| CC[C@@H](O[Si](C#C[Si](C(C)C)(C(C)C)C(C)C)(C(C)C)C(C)C)c1cn([C@H](C)c2ccccc2)nn1 | -0.645 (inactive) | -0.0862 | -0.38 | 0.0519 (inactive) | 0.0891 (inactive) | -0.469 (inactive) |
| COC(=O)c1c2oc(c1C(=O)OC)C(=O)N[C@H](Cc1ccccc1)Cn1cc(nn1)C1(CCCCC1)NC(=O)N[C@H](CO)CC2 | 0.772 (inactive) | -0.652 | 0.764 | -3.34 (inactive) | -0.0529 (inactive) | -0.669 (inactive) |
| CC(=O)NCCCC[C@@H]1NC(=O)[C@H]2C[C@@H](C(=O)NCCCCCN)[C@@H](c3ccc(O)cc3)N2C1=O | 0.222 (inactive) | 0.562 | 0.0481 | -2.29 (inactive) | 0.32 (inactive) | -0.163 (inactive) |
| C=C(C(=O)CC[C@H](OC(=O)c1ccccc1-c1ccccc1C(=O)O)c1ccc(OCCO)cc1)C(C)C | 0.0052 (inactive) | 0.569 | -2.71 | -6.36 (inactive) | -0.0593 (inactive) | -0.326 (inactive) |
| CN(C)CCCCCCNC(=O)[C@@H]1C[C@@H]2C(=O)N[C@@H](CCCC[N+](C)(C)C)C(=O)N2[C@@H]1c1cccc(OCCO)c1 | 0.877 (inactive) | -0.0938 | -0.143 | -1.8 (inactive) | 0.559 (inactive) | 0.952 (inactive) |
| C=C(COC)C(=O)CC[C@H](OC(C)=O)c1ccccc1OCCO | -0.245 (inactive) | 0.337 | -2.64 | -3.78 (inactive) | -0.201 (inactive) | -0.218 (inactive) |
| COC(=O)[C@@]1(Cc2ccc(F)cc2)[C@H]2c3cc(C(=O)N4CCCC4)n(Cc4ccc(C(F)(F)F)nc4)c3C[C@H]2CN1C(=O)c1ccccc1 | 0.216 (inactive) | 0.602 | -0.532 | -3.29 (inactive) | 0.278 (inactive) | 0.554 (inactive) |

| Structure (SMILES) | composite z-score [1] | composite z-score (XIP peptide (Xip251-270)) | z-score [2] | z-score [3] | z-score [4] | z-score [5] |
| --- | --- | --- | --- | --- | --- | --- |
| O=C1OCCC/C=C\[C@H]2OC34C=CCN(Cc5ccccc5)C(=O)[C@H]3N(CCO)C(=O)[C@@H]4C12 (some centres undefined) | 1.68 (inactive) | -0.0058 | 0.499 | -5.69 (inactive) | -0.909 (inactive) | -0.375 (inactive) |
| COCCOC(=O)N1C(=O)[C@@]2(c3cc(C#CC4(O)CCCCCC4)ccc31)[C@H](C(N)=O)[C@H]1C(=O)O[C@H](c3ccccc3)[C@H](c3ccccc3)N1[C@@H]2c1ccc(OCCO)cc1 | 1.56 (inactive) | 0.73 | -1.62 | -0.51 (inactive) | -0.0908 (inactive) | -0.524 (inactive) |
| CCN1C(=O)C2CC(=O)C3C(CN(S(=O)(=O)c4ccc(C)cc4)C3c3ccc(C)cc3)C2C1=O (centres undefined) | 0.761 (inactive) | -0.248 | 0.38 | -4.69 (inactive) | 0.137 (inactive) | -0.0394 (inactive) |
| CC1(C)OB(/C=C\CC(OC(=O)c2ccncc2)c2ccccc2)OC1(C)C (centres undefined) | 0.258 (inactive) | 0.478 | 0.78 | -3.16 (inactive) | 0.301 (inactive) | 0.415 (inactive) |
| O=C1C2C=CC(C(O)C3CC=CCC3)N(Nc3ccc([N+](=O)[O-])cc3)C2C(=O)N1c1ccccc1 (centres undefined) | 0.524 (inactive) | 0.545 | -0.627 | -3.86 (inactive) | 0.691 (inactive) | -0.101 (inactive) |
| COCCOC(=O)N1C(=O)[C@@]2(c3cc(C#CCC(C(=O)OC)C(=O)OC)ccc31)[C@H](c1ccc(O)cc1)N1[C@H](c3ccccc3)[C@H](c3ccccc3)OC(=O)[C@H]1[C@@H]2C(=O)N1CCc2cc(OC)c(OC)cc2C1 | 0.406 (inactive) | 0.803 | -2.15 | -1.37 (inactive) | -0.0407 (inactive) | 0.46 (inactive) |
| [N-]=[N+]=NCc1ccccc1[C@H]1OC(c2ccc(OCCCO)cc2)=N[C@@]1(CCS(=O)(=O)c1ccccc1)C(=O)NCCN1CCOCC1 | -0.0093 (inactive) | 0.816 | -2.35 | -2.67 (inactive) | -0.0238 (inactive) | -0.0229 (inactive) |
| CCCCN1CC=CC23O[C@@H]4/C=C\CCCOC(=O)C4[C@H]2C(=O)N(CCCCCCO)[C@@H]3C1=O (some centres undefined) | 0.723 (inactive) | 0.803 | -0.165 | -4.71 (inactive) | -0.624 (inactive) | -0.137 (inactive) |
| CC[C@@H](O[Si](C#C[Si](C(C)C)(C(C)C)C(C)C)(C(C)C)C(C)C)c1cn(Cc2cccc(Cl)c2)nn1 | 0.242 (inactive) | -0.0319 | 0.163 | 0.335 (inactive) | 0.212 (inactive) | -0.0184 (inactive) |
| CN(C)CCCCNC(=O)[C@H]1C[C@H]2C(=O)N[C@@H](CCCCN(C)C)C(=O)N2[C@H]1c1ccc(O)cc1 | 0.0043 (inactive) | 0.269 | -0.435 | 0.0335 (inactive) | -1.63 (inactive) | -1.46 (inactive) |
| COc1ccc(C(O)C2C=CC3C(=O)N(c4ccccc4)C(=O)C3N2Nc2ccccc2F)c2ccccc12 (centres undefined) | 1.56 (inactive) | 0.795 | 0.482 | -3.14 (inactive) | 0.0395 (inactive) | -0.3 (inactive) |
| CCCNC(=O)[C@@]1(Sc2ccc(C)cc2)CC(=O)N(Cc2cc(C(F)(F)F)cc(C(F)(F)F)c2)[C@@H]1c1ccc(CO)cc1 | -0.0515 (inactive) | 0.136 | -1.1 | -0.323 (inactive) | -0.0515 (inactive) | 0.0821 (inactive) |
| [N-]=[N+]=NCc1ccccc1[C@H]1OC(c2ccc(OCCCO)cc2)=N[C@@]1(Cc1ccccc1N=[N+]=[N-])C(=O)N1CCOCC1 | -0.185 (inactive) | 0.604 | -2.27 | -1.45 (inactive) | -0.332 (inactive) | 0.0967 (inactive) |
| COc1ccc(C(O)C2C=CC3C(=O)N(C)C(=O)C3N2Nc2ccccc2)cc1 (centres undefined) | 0.488 (inactive) | 0.592 | -0.142 | -3.64 (inactive) | 0.158 (inactive) | -0.0307 (inactive) |
| Cc1ccc(S(=O)(=O)N2[C@@H](c3ccccc3)C(C(=O)O)=CC[C@H]2c2ccc(F)cc2)cc1 | -0.311 (inactive) | -0.0114 | -0.204 | -5.57 (inactive) | 0.388 (inactive) | 0.391 (inactive) |
| O=C1O[C@@H](c2ccccc2)[C@@H](c2ccccc2)N2[C@@H](c3ccc(OCCO)cc3)[C@]3(C(=O)Nc4ccc(C#CC5=CCCCC5)cc43)[C@@H](C(=O)Nc3nc4ccccc4s3)[C@H]12 | -0.487 (inactive) | 0.646 | -1.38 | -15.3 (active) | -0.176 (inactive) | -0.282 (inactive) |
| C[C@]1(C(=O)O)c2ccccc2C(=O)N(Cc2cc(C(F)(F)F)cc(C(F)(F)F)c2)[C@H]1c1ccc(CO)cc1 | 0.17 (inactive) | 0.816 | 1.06 | -2.61 (inactive) | 0.19 (inactive) | 0.362 (inactive) |
